Shown are actives, neighbours in structure and some others; about 19% of the full set was active somewhere.
HT1080 IDH1KD tx – toxicity to HT-1080 IDH1 knockdown cells (counter line); hit rate 2% among 360,000; Potency, µM (top dose mostly 46.1 µM), inactives show top-dose activity, negative = toxicity, usual class: cytotoxic; HT-1080 IDH1 knockdown viability, ATP luminescence, 48 h;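 further: 0% = DMSO wells and -100% = cell-free medium wells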
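After a 2 h attachment period, IDH1KD HT-1080 cells took pin-transferred compound for 48 h at 37 °C; ATP-based luminescence after 10 min room-temperature reagent incubation reported viability.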
DT40 TDP1 CPT – growth inhibition of DT40 Tdp1-/-;hTDP1 cells with camptothecin (screen for TDP1 inhibitors). chicken DT40 Tdp1-/-;hTDP1 cells + 20 nM CPT, ATP luminescence, 48 h. Potency, µM (doses to about 46.2 µM), for the others: at the highest dose activity change, negative = growth inhibition, hits mostly inhibitors. hit rate 12% among 420,000. AID 686979; further: nearly all actives have a fitted effect of over 55% in size
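Chicken DT40 Tdp1-/- cells complemented with human TDP1, 400 cells/well, exposed to compounds plus 20 nM camptothecin for at least 48 h at 37 C; viability read as ATP content by CellTiter-Glo luminescence.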
KB-3-1 tox – KB-3-1 parental cell cytotoxicity; Potency, µM (series often up to 46.1 µM), most hits filed as cytotoxic; hit rate 1.4% among 400,000; KB-3-1 viability, CellTiter-Glo ATP luminescence, 72 h; further: nearly all actives have a fitted effect of over 60% in size
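Cytotoxicity in the drug-sensitive parental line KB-3-1 was scored as loss of CellTiter-Glo luminescence following 72 h incubation with compound. Values come from curve fitting of normalized concentration-response data.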
KB-V1 MDR tox – kills drug-selected multidrug resistant KB-V1 cells | KB-V1 MDR cells viability, CellTiter-Glo, 72 h | Potency, µM (highest dose often 46.1 µM), hits mostly cytotoxic | AID 1347076 | hit rate 3.4% among 400,000; further: nearly all actives have a fitted effect of over 60% in size
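In this primary screen, KB-V1 cells overexpressing P-gp are incubated with library compounds (lowest to highest concentration) for 72 h at 37 degrees C before a luminescent ATP viability read.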
TDP1 cell noCPT – qHTS for Inhibitors of human tyrosyl-DNA phosphodiesterase 1 (TDP1): qHTS in cells in absence of CPT; DT40 Tdp1-/- hTDP1 cells, no CPT, ATP luminescence, 48 h; Potency, µM (doses to about 46.2 µM), without a hit: at the top dose activity change, negative = growth inhibition, most hits filed as inhibitors; hit rate 15% among 420,000; AID 686978, 2013; further: nearly all actives have a fitted effect of over 55% in size
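Chicken DT40 Tdp1-/- cells complemented with human TDP1, screened without camptothecin (DMSO vehicle only), 400 cells/well. Compounds pin-transferred, cells incubated at 37 °C for at least 48 hr. Growth read as ATP-dependent luminescence (CellTiter-Glo, 30 min at RT).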
HT1080-NT tox – kills 2HG-producing HT-1080-NT fibrosarcoma cells; HT-1080-NT fibrosarcoma viability, CellTiter-Glo ATP luminescence, 48 h; Potency, µM (highest dose often 46.1 µM), inactives show at the highest dose activity, negative = less viability, actives largely listed as cytotoxic; hit rate 1.6% among 360,000;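 further: NT is the 2HG producing partner of a matched IDH1 knockdown line; 0% = DMSO-treated cells and -100% = media-only wells without cells; nearly all actives have a fitted effect of over 55% in size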
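Viability of the 2HG-overproducing fibrosarcoma line after 48 hours of compound exposure at 37 degrees C was determined by luminescence with CellTiter-Glo, and concentration-effect curves were then fitted and categorized.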
Numbers without * were called inactive; i = inactive; u = inconclusive; x = no result given; [ ] = remark or other dose. The call rests on the fitted dose curve; in most records, active means well fitted curve in the direction sought with a large enough effect; inconclusive means small, poorly fitted or top-dose-only effect, or another doubt; inactive means no such curve, though single readings can be large; an effect the other way counts as inactive or inconclusive. Unless noted, on the % scale 0 is the no-effect control and ±100 the full control effect; potency means the concentration at half of the fitted maximal effect.

SMILES	HT1080 IDH1KD tx	DT40 TDP1 CPT	KB-3-1 tox	KB-V1 MDR tox	TDP1 cell noCPT	HT1080-NT tox
O=C(N/N=C/c1ccc(O)cc1)c1cc(-c2ccccc2)nc2ccccc12	-27%	u	u	i	u	-25%
O=C(Nc1ccc(-n2cccc2)cc1)C1CC1	0%	9.2µM*	i	i	9.2µM*	0%
CCN(CC)c1ccc(/C=C2\CCC(/C=C(\C#N)C(=O)Nc3ccccc3F)=C2N2CCOCC2)cc1	3%	6.5µM*	i	i	2.3µM*	4%
COc1ccc2c(c1)c(=O)c(S(=O)(=O)c1ccc(C)c(C)c1)cn2CC(=O)Nc1ccccc1	x	-21%	i	i	u	x
O=C(Nc1ccc2c(c1)OCCO2)c1cccc(S(=O)(=O)N2CCOCC2)c1	0%	-26%	i	21µM*	-1%	8%
Cc1cccc(C(=O)Nc2ccccc2SCC(=O)Nc2ccc(C)c(Cl)c2)c1	u	u	12µM*	u	u	-20%
O=C(CCN1C(=O)/C(=C/c2ccccc2F)SC1=S)NCCCN1CCOCC1	-1%	u	i	i	u	2%
COc1cccc(/C=C(\C#N)c2nc3ccc(C)cc3[nH]2)c1	x	18µM*	u	u	18µM*	x
O=C(CN1C(=O)C2CC=CCC2C1=O)NCC(=O)Nc1ccc(F)c(F)c1 (configuration not stated)	-1%	-18%	i	i	-1%	13%
O=C(CN1CCCc2ccccc21)N/N=C/c1ccc(F)cc1F	-14%	21µM*	i	i	15µM*	6%
COc1ccc(C(C(=O)NC2CCCC2)N(Cc2ccco2)C(=O)c2snc(C(N)=O)c2N)cc1OC (configuration not stated)	3%	u	i	i	-5%	8%
CC(=O)Nc1ccc(S(=O)(=O)N2CCN(c3ncccn3)CC2)cc1	-6%	-26%	i	i	-28%	-1%
CSc1ccc(C(=O)C2CCCN(C(=O)c3nn(C)c(=O)c4ccccc34)C2)cc1 (configuration not stated)	u	u	u	i	16µM*	u
COC(=O)C[C@H]1CC[C@@H]2[C@H](COC[C@H](O)CN2S(=O)(=O)c2ccccc2OC)O1	-1%	2%	i	i	6%	21%
COC(=O)CCc1sc(Nc2ccc(OC)cc2)nc1-c1ccc(OC)cc1	x	u	i	u	u	x
COc1ccc(Br)cc1Cn1nnc(C(=O)Nc2cccc(SC)c2)c1N	x	16µM*	i	i	23µM*	x
Cn1c(SCC(=O)N2CCN(c3ccccc3)CC2)nnc1-c1ccccc1	-14%	-8%	i	u	-16%	-6%
CCOC(=O)Cc1cc(-c2ccccc2)nc2ccc3ccccc3c12	-2%	u	i	i	13µM*	3%
Cc1ccc(CNc2ncnc3[nH]ncc23)o1	x	-1%	u	i	-7%	x
O=C(Nc1ccncc1)c1ccc(Cl)c(S(=O)(=O)N2CCCC2)c1	-16%	u	i	u	26µM*	u
C=C(C)c1cccc(C(C)(C)NC(=O)Nc2cc(C)ccn2)c1	-13%	u	u	16µM*	u	-5%
COc1cc(CN2CCCC(C(=O)c3ccc(C(C)(C)C)cc3)C2)cc(OC)c1O (configuration not stated)	u	u	i	i	u	u
O=C(NC(=S)N1CC=CCC1)c1ccccc1	1%	1%	i	i	u	1%
COc1cc(NC(=O)CN2C(=O)CCc3cc(Br)ccc32)cc(OC)c1OC	x	u	i	i	u	x
CC(C)(C)c1ccc(C(=O)C[n+]2ccc(Cl)c3ccc(Cl)cc32)cc1	x	0.89µM*	0.26µM*	u	0.35µM*	x
SMILES	HT1080 IDH1KD tx	DT40 TDP1 CPT	KB-3-1 tox	KB-V1 MDR tox	TDP1 cell noCPT	HT1080-NT tox
CC(C)CCCCCCCCCCCCC(=O)NCC(=O)NC1C(O)C(O)C(Nc2ncnc3nc[nH]c23)OC1C(O)CO (configuration not stated)	0.16µM*	0.15µM*	0.18µM*	0.16µM*	0.18µM*	u
CC[C@]12c3[nH]c4ccccc4c3CCN1C(=O)C(CC(=O)NC/C=C(\C)CCC=C(C)C)C[C@@H]2C(=O)N1CCN(C(=O)C2CC2)CC1 (some centres not stated)	-24%	21µM*	i	i	15µM*	-3%
Cc1ccc2c(c1)C=CC(C#N)N2C(=O)c1ccccc1 (configuration not stated)	1.5µM*	1.6µM*	4.6µM*	9.2µM*	1.8µM*	1.6µM*
CCc1sc(-c2cc3ccccc3oc2=O)nc1-c1ccc(C)cc1	x	9%	i	i	-19%	x
Cc1ccc(NC(=O)CN(C)C(=O)c2cccc(S(=O)(=O)N3CCc4ccccc43)c2)cc1	-24%	21µM*	i	i	16µM*	-25%
Cc1cc(C)cc(Nc2ncnc3c2nc2n3CCCC2)c1	x	9.2µM*	x	x	9.2µM*	x
COc1cc(NC(=O)c2ccc(-c3nc(CSc4ccccc4)c(C)o3)cc2)cc(OC)c1	x	18µM*	x	x	15µM*	x
CCn1c(-c2ccccc2F)nc2cc(NC(C)=O)cc(C(=O)N3CCCC3c3nccs3)c21 (configuration not stated)	x	7%[9.04 µM]	x	x	2%	x
O=c1c2ccccc2nc(COc2ccccc2)n1/N=C/c1c[nH]c2ccccc12	14%	u	i	u	16µM*	16%
COc1ccc(CCN2CC(C(=O)NCCc3ncccc3C)CCC2=O)cc1 (configuration not stated)	0%	-5%	i	i	4%	9%
Cc1ccc(-c2nc(CN3CCCC(C(=O)N4CCOCC4)C3)c(C)o2)cc1 (configuration not stated)	-2%	-25%	i	i	-16%	-13%
Cc1ccc(C)c(N2N=C(C(=O)OCc3nnc(-c4ccccc4Br)o3)CCC2=O)c1	-2%	-3%	i	i	-3%	-1%
COc1cccc(Nc2nnc(-c3cc4ccc(O)cc4oc3=O)s2)c1	x	u	x	x	23µM*	x
O=C(Nc1cccc(C(F)(F)F)c1)N1CC2CCCN2c2ccccc21 (configuration not stated)	x	u	i	i	u	x
Cc1ccc(NC(=O)Nc2cccnc2)cc1NC(=O)Nc1cccnc1	u	13µM*	u	u	9.2µM*	u
O=Cc1cn(CC(=O)N2CCCc3ccccc32)c2ccccc12	-16%	5.8µM*	u	u	5.8µM*	-9%

Bioassay records as filed in PubChem.
